One assay deals with DIO3 (gene 1735). Briefly: CCTE_GLTED_hDIO3: CCTE's human Deiodinase 3 (DIO3) Inhibition Assay, Great Lakes Toxicology and Ecology Division (GLTED) Lab (AID 2284055).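 Further: potency is for inhibition seen as loss of released iodide signal.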 The gist of the method:
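Enzyme activity is tracked as iodide release from substrate by recombinant human DIO3 over 3 h with chemical present. A second Sandell-Kolthoff step converts iodide to an absorbance signal, fitted relative to DMSO.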

A short description of assay [1]: CCTE_Shafer_MEA_acute_LDH: CCTE's Lactate Dehydrogenase Assay for Cytotoxicity in the Neural Acute Assay, Shafer Lab (AID 2284086).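 Further: active means LDH release rises above DMSO vehicle level.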 A digest of the protocol: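 Released lactate dehydrogenase, read at 490 nm, indicated cytotoxicity after acute 40-min compound treatment of rat cortical neuron networks grown on 48-well MEA plates.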
Assay [2] can be described thus: CCTE_Shafer_MEA_dev_LDH: CCTE's Lactate Dehydrogenase Assay for Cytotoxicity in the Neural Network Formation Assay, Shafer Lab (AID 2284068).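 Further: exposure for twelve days from plating with re-dosing on DIV 5 and 9.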 A digest of the protocol:
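Rat cortical primary neurons, MEA culture; dosing day 0–12, full medium plus compound exchange DIV 5, 9. Read-out: LDH enzyme activity, spectrophotometric. DMSO = negative control/baseline; signal loss → cytotoxicity.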

Assay [3] can be described thus: CCTE_Shafer_MEA_dev_AB: CCTE's Alamar Blue Assay for Cytotoxicity in the Neural Network Formation Assay, Shafer Lab (AID 2284083).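 Further: resazurin reduction fluorescence as viability of cultured neurons; twelve days of exposure from plating with re-dosing on DIV 5 and 9.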 A digest of the protocol:
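Rat cortical primary cultures, 1.5 x 10^5 cells/well on MEA; continuous compound exposure over 12 days of network development, re-dosed with full medium change DIV 5 and 9. Alamar Blue fluorescence; loss of signal = cytotoxicity vs DMSO baseline.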
On the technique in general: Alamar Blue is a resazurin reagent that responds to reducing activity.

Assay [4] is described as follows: CCTE_Shafer_MEA_dev_mutual_information_norm: CCTE's Neural Network Formation Assay for Mutual Information Normalization, Shafer Lab (AID 2284091; active means hit-call score of the fitted dose curve at least 0.9, where 1 is the maximum; inactive means score below 0.9;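 on AC50: mutual information between electrodes summarised as area under curve across four recording days; potency is for a decrease in mutual information relative to DMSO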). A digest of the protocol: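 Developing rat cortical networks on 16-electrode MEA wells are treated throughout formation (DIV 0–12). Shared electrode information is recorded four times, converted to area-under-curve, and fitted for decreases against DMSO vehicle.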

A short description of assay [5]: CCTE_Shafer_MEA_dev_correlation_coefficient_mean: CCTE's Neural Network Formation Assay for Mean Correlation Coefficient, Shafer Lab (AID 2284093; active means hit-call score of the fitted dose curve at least 0.9, where 1 is the maximum; inactive means score below 0.9;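 on AC50: well mean pairwise spike train correlation integrated as AUC over recording days 5 to 12; potency fitted for loss of correlation relative to DMSO vehicle wells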). The gist of the method:
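Rat cortical cultures, 1.5 x 10^5 cells/well, dosed from day 0 for 12 days. Spontaneous spikes recorded DIV 5/7/9/12; electrode-pair correlation coefficients averaged, AUC taken. Fit in loss direction vs DMSO.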

Assay [6] can be described thus: CCTE_Mundy_HCI_Cortical_Synap_Neur_Matur_NeuriteSpotCountPerNeuriteLength: CCTE's Synaptogenesis and Neurite Maturation Assay in rat cortical cells for Neurite Spot Count per Neurite Length, Mundy Lab (AID 2284210; active means hit-call score of the fitted dose curve at least 0.9, where 1 is the maximum; inactive means score below 0.9). A digest of the protocol:
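Primary rat cortical neurons, compound exposure DIV 7–12, 288.33 h endpoint. Hoechst, anti-MAP2 and anti-synaptophysin labelling; neurite-associated puncta per neurite length scored by automated imaging relative to DMSO controls.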

A short description of assay [7]: CCTE_Mundy_HCI_Cortical_Synap_Neur_Matur_BPCount: CCTE's Synaptogenesis and Neurite Maturation Assay in rat cortical cells for Branch Point Count, Mundy Lab (AID 2284211; active means hit-call score of the fitted dose curve at least 0.9, where 1 is the maximum; inactive means score below 0.9). A digest of the protocol: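 Branch point number is quantified by automated imaging of fluorescently labelled neurites and synapses in rat primary cortical neurons exposed from DIV 7 to DIV 12. Activity is analysed relative to DMSO negative control.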

Assay [8] can be described thus: CCTE_Mundy_HCI_Cortical_NOG_NeuriteCount: CCTE's Neurite Outgrowth Assay in rat cortical cells for Neurite Count, Mundy Lab (AID 2284212; active means hit-call score of the fitted dose curve at least 0.9, where 1 is the maximum; inactive means score below 0.9;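 further: cells fixed about two days after chemical exposure began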). The gist of the method:
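Neurite number per cell from high-content imaging of betaIII-tubulin immunostaining, with Hoechst nuclear counterstain.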

Assay [9] is described as follows: CCTE_Mundy_HCI_Cortical_NOG_NeuriteLength: CCTE's Neurite Outgrowth Assay in rat cortical cells for Neurite Length, Mundy Lab (AID 2284213; active means hit-call score of the fitted dose curve at least 0.9, where 1 is the maximum; inactive means score below 0.9). The gist of the method:
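Neurite length was read by high-content imaging of βIII-tubulin-labelled neurites in rat primary cortical cultures. Activity was fitted relative to DMSO.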

The nature of assay [10]: CCTE_Mundy_HCI_Cortical_Synap_Neur_Matur_NeuriteLength: CCTE's Synaptogenesis and Neurite Maturation Assay in rat cortical cells for Neurite Length, Mundy Lab (AID 2284214; active means hit-call score of the fitted dose curve at least 0.9, where 1 is the maximum; inactive means score below 0.9). The gist of the method: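 Neurite length in rat primary cortical cultures is imaged after MAP2, synaptophysin and Hoechst staining. Dosing starts DIV 7, ending DIV 12; DMSO serves as negative control and baseline.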

A short description of assay [11]: CCTE_Mundy_HCI_Cortical_Synap_Neur_Matur_NeuriteSpotCountPerNeuron: CCTE's Synaptogenesis and Neurite Maturation Assay in rat cortical cells for Neurite Spot Count per Neuron Count, Mundy Lab (AID 2284215; active means hit-call score of the fitted dose curve at least 0.9, where 1 is the maximum; inactive means score below 0.9). The gist of the method:
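Rat primary cortical cultures given AraC at DIV 5, dosed from DIV 7 to DIV 12 with media change. Fixed, stained for MAP2, synaptophysin and Hoechst; neurite-associated synaptophysin puncta per neuron quantified by high-content imaging versus DMSO.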

A short description of assay [12]: CCTE_Mundy_HCI_Cortical_Synap_Neur_Matur_SynapseCount: CCTE's Synaptogenesis and Neurite Maturation Assay in rat cortical cells for Synapse Count, Mundy Lab (AID 2284218; active means hit-call score of the fitted dose curve at least 0.9, where 1 is the maximum; inactive means score below 0.9). A digest of the protocol: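 Synapse count per neuron is measured in rat cortical neurons exposed to chemicals between DIV 7 and DIV 12, with glial growth arrested by AraC at DIV 5. Synaptophysin and MAP2 staining is imaged automatically; activity is fitted relative to DMSO.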

Assay [13] can be described thus: CCTE_Mundy_HCI_hN2_NOG_NeuriteCount: CCTE's Neurite Outgrowth Assay in human hN2 cells for Neurite Count, Mundy Lab (AID 2284219). The gist of the method:
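In this morphology assay, hNP1-derived neurons received test chemical 2 h post-plating and were fixed two days later in warm paraformaldehyde/sucrose containing Hoechst 33342. Neurites, labelled by rabbit anti-βIII-tubulin (1:800) and Alexa Fluor-488 (1:500), were counted automatically.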

A short description of assay [14]: CCTE_Mundy_HCI_hN2_NOG_NeuriteLength: CCTE's Neurite Outgrowth Assay in human hN2 cells for Neurite Length, Mundy Lab (AID 2284220). The gist of the method:
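Plate hNP1-derived neurons, then add chemical 2 h later as a 1/10 dilution. Stain with anti-βIII-tubulin then Alexa Fluor-488 secondary, and image automatically to measure neurite length.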

The nature of assay [15]: CCTE_Mundy_HCI_hN2_NOG_NeuronCount: CCTE's Neurite Outgrowth Assay in human hN2 cells for Neuron Count, Mundy Lab (AID 2284221). A digest of the protocol:
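Read-out is the number of betaIII-tubulin-positive neurons imaged by automated high-content analysis, with DMSO as negative control.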

Assay [16] can be described thus: IUF_NPC1b_proliferation_BrdU_72hr: Leibniz Research Institute for Environmental Medicine (IUF) 72-hour Neural Progenitor Cell Bromodeoxyuridine (BrdU) Proliferation Assay (NPC1b) (AID 2284207; active means hit-call score of the fitted dose curve at least 0.9, where 1 is the maximum; inactive means score below 0.9). A digest of the protocol:
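Proliferation of primary human neural progenitor cells: 72 h compound treatment at 37C, 5% CO2, pH 7.2-7.6, in EGF/FGF-containing medium. Readout is BrdU uptake (last 16 h) by chemiluminescent ELISA, normalised to DMSO.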

Assay [17] can be described thus: IUF_NPC1a_proliferation_area_72hr: Leibniz Research Institute for Environmental Medicine (IUF) 72-hour Neural Progenitor Cell Proliferation Area Assay (NPC1a) (AID 2284208; active means hit-call score of the fitted dose curve at least 0.9, where 1 is the maximum; inactive means score below 0.9). The gist of the method:
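Single 0.25–0.35 mm human fetal neural progenitor spheres in proliferation medium with EGF and FGF, exposed 72 h from plating without renewal at 37C, pH 7.2-7.6. Sphere area growth measured by automated phase-contrast imaging, relative to DMSO.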

The nature of assay [18]: IUF_NPC1_viability_72hr: Viability Assessment at 72 hours in the Leibniz Research Institute for Environmental Medicine (IUF) Neural Progenitor Cell Proliferation Assay (NPC1) (AID 2284209; active means hit-call score of the fitted dose curve at least 0.9, where 1 is the maximum; inactive means score below 0.9). A digest of the protocol: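 Each well receives one 0.3 mm progenitor sphere from fetal brain cortex; test chemical is added at plating and left three days. Viability comes from alamar blue fluorescence, multiplexed with LDH and BrdU readouts in the same well.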

Records with an inconclusive call do not appear. The source made the active and inactive calls. How the source made its calls, unless noted: active means hit-call score of the fitted dose curve at least 0.9, where 1 is the maximum; inconclusive means response in the unintended direction; inactive means score below 0.9.

On to `CC(C)=CCCC(C)=CC=O`, for which the AC50 in the assay with DIO3 (gene 1735) was 31.3 µM (active). Moreover, the outcome in assay [1] was inactive.

In the case of `On1ccccc1=S`, the outcome in assay [1] was inactive.

On to `CCCN(C1CCN(C(=O)C2CCNCC2)CC1)[C@@H]1CCc2ccc(OC)cc2C1`, for which the compound was called inactive in assay [1].

`Clc1nc(Cl)c(Cl)c(Cl)c1Cl`: the concentration at half-maximal activity (AC50) in the assay on DIO3 (gene 1735) is 0.92 µM (active).

With `COc1ccc2sc(C(=O)Nc3nnn[nH]3)c(OC(C)C)c2c1`, the outcome in assay [1] was inactive.

For the compound `CCOC(=O)c1ccc(C2CCC(NC[C@H](O)COc3ccc(O)c(NS(C)(=O)=O)c3)CC2)cc1` (stereo partly specified), the half-maximal activity concentration (AC50) in the assay with DIO3 (gene 1735) was 126 µM (active). Also, the compound was classed as inactive in assay [1].

Take `CNCc1ccc(NC(=O)c2c[nH]c3c2C(=O)CCC3)cc1`: the AC50 in [2] was 0.865 µM (active); in [4] it was 0.755 µM (active). Further, the call in [3] and in [5] was inactive.

Turning to `O=C(O)c1cc(N=Nc2ccc(S(=O)(=O)Nc3ccccn3)cc2)ccc1O`, the compound was called inactive in assay [1].

`Cn1c(=O)c2c(ncn2C)n(C)c1=O`: the result in [4], in [5], in assay [6], in [7], in assay [8] and in assay [9] was inactive. The result in assay [10], in assay [11], in assay [12], in [13], in assay [14] and in assay [15] was inactive.

In the case of `COc1cccc(-c2ccc(/C=C\CN3CCCCCC3)cc2Cl)c1`, the concentration at half-maximal activity (AC50) in the assay on DIO3 (gene 1735) is 32.8 µM (active). For the same compound, in assay [1], the call was inactive.

On to `CC[C@H]1CC[C@H](NCc2cc3c(cc2OC)[C@H]2C[C@H]2C(=O)N3C)[C@H](c2ccccc2)N1`, for which, in assay [1], the outcome was inactive.

Take `Cc1[nH]cnc1C[C@H]1CCc2c(C)c3ccccc3n2C1=O`: in assay [1], the compound was classed as inactive.

Take `O=C(O)CCN(C1(C(=O)NO)CCCC1)S(=O)(=O)c1ccc(Oc2ccc(F)cc2)cc1`: the result in assay [1] was inactive.

Turning to `CC[C@H](C)C(=O)O[C@H]1C[C@@H](C)C=C2C=C[C@H](C)[C@H](CC[C@@H]3C[C@@H](O)CC(=O)O3)[C@H]21`, the AC50 in the assay on DIO3 (gene 1735) is 100 µM (active); in assay [2], 0.956 µM (active); in [3] it was 10 µM (active); in assay [5], 0.0169 µM (active). For the same compound, the compound was called inactive in assay [4].

For the compound `CCOc1cccc(-n2cc(C(=O)N3CCN(c4cc(C(=O)O)c5ccccc5c4)CC3)nc2-c2ccc(C)cc2)c1`, the AC50 in the assay on DIO3 (gene 1735) is 140 µM (active).

Turning to `O=P(OC(CCl)CCl)(OC(CCl)CCl)OC(CCl)CCl`, the compound was classed as inactive in assay [2], in assay [3], in [1], in assay [4], in assay [5] and in assay [16]. The call in assay [17], in [18], in assay [6], in assay [8], in assay [9] and in assay [10] was inactive. Besides, the AC50 in [7] is 6.93 µM (active); in [11] it was 2.98 µM (active); in [12], 2.98 µM (active).

By AC50 is commonly meant the midpoint of the concentration-response curve, whichever way the signal moves.

The record behind these values is PubChem BioAssay (EPA / NIEHS).
